According to PubChem BioAssay (NCI):
The panel holds about 83,000 compounds, 20% with a hit somewhere; the sample as a whole holds those more often.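 96-well plates, one dose, 48 hours. Percent growth reported; active if below 10.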 Values without a mark were called inactive. Active and inactive are the calls of the source.

What follows are compounds tested on OVCAR-3 ovarian (assay: NCI-60 one-dose screen, 48 h (100 = growth as untreated, 0 = no growth, -100 = all killed)). Details: 1 µM.

Question: Which growth does the source give for `CC/C(=C(\c1ccc(O)cc1)c1ccc(OCCN(C)C(=O)COCCNC(=O)Cc2ccc3c(c2)CN([C@@H]2CCC(=O)NC2=O)C3=O)cc1)c1ccccc1` here?
Answer: 85.9%

Question: How did the growth turn out when `CC/C(=C(\c1ccc(O)cc1)c1ccc(OCCN(C)C(=O)CCOCCNC(=O)c2ccc3c(c2)CN([C@@H]2CCC(=O)NC2=O)C3=O)cc1)c1ccccc1` was run?
Answer: 93.7%

Question: With `CC/C(=C(/c1ccc(O)cc1)c1ccc(OCCN(C)C(=O)CCOCCNC(=O)Cc2ccc3c(c2)CN([C@@H]2CCC(=O)NC2=O)C3=O)cc1)c1ccccc1` as the compound, how does the growth read?
Answer: 102%

Question: Which growth does the source give for `CC/C(=C(/c1ccc(O)cc1)c1ccc(OCCN(C)C(=O)COCCOCCNC(=O)c2ccc3c(c2)CN([C@@H]2CCC(=O)NC2=O)C3=O)cc1)c1ccccc1` here?
Answer: 99.1%

Same assay, conditions: 10 µM

Question: Which growth does the source give for `CC/C(=C(\c1ccc(O)cc1)c1ccc(OCCN(C)C(=O)COCCNC(=O)Cc2ccc3c(c2)CN([C@@H]2CCC(=O)NC2=O)C3=O)cc1)c1ccccc1` here?
Answer: 54.8%

Question: `CC/C(=C(\c1ccc(O)cc1)c1ccc(OCCN(C)C(=O)CCOCCNC(=O)c2ccc3c(c2)CN([C@@H]2CCC(=O)NC2=O)C3=O)cc1)c1ccccc1` was tested. Which growth did it give?
Answer: 105%

Question: `CC/C(=C(/c1ccc(O)cc1)c1ccc(OCCN(C)C(=O)CCOCCNC(=O)Cc2ccc3c(c2)CN([C@@H]2CCC(=O)NC2=O)C3=O)cc1)c1ccccc1` was tested. Which growth did it give?
Answer: 68.4%

Question: With `CC/C(=C(/c1ccc(O)cc1)c1ccc(OCCN(C)C(=O)COCCOCCNC(=O)c2ccc3c(c2)CN([C@@H]2CCC(=O)NC2=O)C3=O)cc1)c1ccccc1` as the compound, how does the growth read?
Answer: 95.8%

Same assay, conditions: 10 µM unless noted

Question: With `N#CC1=C(c2cccs2)Nc2c(c(-c3ccccc3)nn2-c2ccccc2)C12C(=O)Nc1ccccc12` (centres undefined) as the compound, how does the growth read?
Answer: 12.7%

Question: For `O=C1CC(c2ccc(I)cc2)OC2C=Cc3ccccc3C12` (centres undefined), which growth is on record?
Answer: 125%

Question: Which growth does the source give for `COc1ccc2c(c1)N=c1c-2cc2c(O)[nH]c(=S)n2c1=O` here?
Answer: 33.8%

Question: With `CS(=O)(=O)Nc1cc(-c2ccc3ncnc(N4CCc5cc(F)c(Cl)cc54)c3c2)cnc1Cl` as the compound, how does the growth read?
Answer: -22.6% (active)

Question: With `CC1=C(C(=O)OC(C)C)C(c2ccc(O)cc2)NC(=O)N1` (centres undefined) as the compound, how does the growth read?
Answer: 108%

Question: `COc1cccc(/C=C/c2nc3ccccc3c(=O)n2CC(=O)Nc2ccccc2)c1` was tested. Which growth did it give?
Answer: 74.6%

Question: With `COC(=O)c1c(C(=O)OC)c2ccc3c4ccccc4ccc3n2c1C(=O)OC` as the compound, how does the growth read?
Answer: 75.8%

Question: `O=C(c1cc2cc(OCCCN3CCC3)ccc2[nH]1)N1C[C@@H](CCl)c2c1cc(OCc1ccccc1)c1ccccc21` was tested. Which growth did it give?
Answer: -29.5% (active)

Question: Which growth does the source give for `CC(C)(C)OC(=O)N1CCC2(CC1)Oc1ccccc1[C@H]1CC(c3ccc(Br)cc3)=NN12` here?
Answer: 77.1%

Question: `COc1ccc(NC2=C(I)C(=O)C(C)=C(C)C2=O)cc1` was tested. Which growth did it give?
Answer: -17.1% (active)

Question: Which growth does the source give for `CC[C@]12C=CCN3CC[C@@]4(c5ccc(OC)cc5N(C)[C@H]4[C@@](O)(C(=O)OC)[C@@H]1OC(=O)CCCC[P+](c1ccc(F)cc1)(c1ccc(F)cc1)c1ccc(F)cc1)[C@@H]32` here?
Answer: 12.6%

Question: `FC(F)(F)c1cc2c(Cl)ncnc2n1CCN1CCCCC1` was tested. Which growth did it give?
Answer: -21.7% (active)

Question: `O=C(CSc1nnc(-c2ccc(-c3nc4ccc(Cl)cc4[nH]3)cc2)o1)Nc1ccccc1` was tested. Which growth did it give?
Answer: 43.4%

Question: Which growth does the source give for `Cc1cccc(NCC(=O)N2CCN(c3ncnc4c3cnn4-c3ccccc3)CC2)c1` here?
Answer: 94%

Question: With `CS(=O)(=O)c1ccc(-n2nc(C(=O)NCc3ccccc3)cc2-c2ccc(Cl)cc2)cc1` as the compound, how does the growth read?
Answer: 99.7%

Question: How did the growth turn out when `O=C(c1ccc(Cl)cc1)C1[C@H](c2ccccc2Cl)[C@@H](c2ccccc2)NC12C(=O)Nc1ccccc12` (some centres undefined) was run?
Answer: -15.5% (active)

Question: For `O=C1NC(=NC23CC4CC(CC(C4)C2)C3)N/C1=C\c1ccc2ncccc2c1`, which growth is on record?
Answer: -55.3% (active)

Question: How did the growth turn out when `N#CC1=C(c2ccco2)Nc2c(c(-c3ccccc3)nn2-c2ccccc2)C12C(=O)Nc1ccc(Cl)cc12` (centres undefined) was run?
Answer: -27.2% (active)

Question: `O=C(c1ccc(O)cc1)C1[C@H](c2ccccc2Br)[C@@H](c2ccccc2)NC12C(=O)Nc1ccccc12` (some centres undefined) was tested. Which growth did it give?
Answer: 20.7%

Question: Which growth does the source give for `c1ccc(CSc2nnc(-c3ccc4nc(-c5ccccc5)[nH]c4c3)o2)cc1` here?
Answer: 27.4%

Question: `O=C(CSc1nnc(-c2ccc(-c3nc4ccccc4[nH]3)cc2)o1)Nc1ccccc1` was tested. Which growth did it give?
Answer: 92.2%

Question: How did the growth turn out when `CCCCCCCCCCCCCCCCCC(=O)Nc1ccc(OC)cc1` was run?
Answer: 119%

Question: For `Nc1nn2c(-c3cc4ccccc4oc3=O)ccnc2c1N=Nc1ccccc1`, which growth is on record?
Answer: 82.7%

Question: With `O=C1NC(=S)/C(=C/c2cn(-c3ccccc3)nc2-c2ccccc2)S1` as the compound, how does the growth read?
Answer: 36.7%

Question: `CC(Nc1ncnc2ccc(-c3ccc4oc(N)nc4c3)cc12)c1ccccc1` (centres undefined) was tested. Which growth did it give?
Answer: -19.5% (active)

Question: `O=C(N/N=C/c1ccsc1)c1[nH]c2ccc(Br)cc2c1-c1ccccc1` was tested. Which growth did it give?
Answer: -72.9% (active)
